{"source": "the supplement of paper PMC8975748", "note": "Where a name gives a salt, the structure may show the parent alone."}
{"test_system": "Saccharomyces cerevisiae BY4741 SeMeCo community", "test": "z-score of prototroph abundance vs DMSO median; higher = larger share of this subpopulation than in DMSO controls", "details": "10 µM; 24 h; SM minimal medium; subpopulation (auxotrophy): Prototroph", "experimental": "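Fluorescent four-plasmid SeMeCo (self-establishing metabolically cooperating S. cerevisiae BY4741 community; plasmids pH-mRuby2, pL-mWasabi, pU-eCFP, pM-TagRFP657) was grown 24 h in minimal SM medium with each Selleck FDA-approved drug at 10 µM in 384-well plates. Cells were fixed and imaged by high-content confocal microscopy. For each auxotrophic subpopulation (and the prototroph), a z-score gives the deviation from the DMSO vehicle-control population median.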"}
{"smiles": "CC[C@@H]([C@H](C)O)n1ncn(-c2ccc(N3CCN(c4ccc(OC[C@@H]5CO[C@@](Cn6cncn6)(c6ccc(F)cc6F)C5)cc4)CC3)cc2)c1=O", "note": "[Posaconazole]", "z-score of prototroph abundance": -11.6}
{"smiles": "C[N+](C)(C)CCO.[Cl-]", "note": "[Choline Chloride]", "z-score of prototroph abundance": 0.21}
{"smiles": "CC(=O)Oc1ccccc1C(=O)O", "note": "[Aspirin]", "z-score of prototroph abundance": -0.19}
{"smiles": "CC1(C)S[C@@H]2[C@H](NC(=O)[C@H](NC(=O)N3CCNC3=O)c3ccccc3)C(=O)N2[C@H]1C(=O)O", "note": "[Azlocillin sodium salt]", "z-score of prototroph abundance": 0.68}
{"smiles": "Cc1cc(C)nc(NS(=O)(=O)c2ccc(N)cc2)n1", "note": "[Sulfamethazine Sodium Salt]", "z-score of prototroph abundance": 0.49}
{"smiles": "O=C(Nc1cc(Cl)cc(Cl)c1O)c1c(O)c(Cl)cc(Cl)c1Cl", "note": "[Oxyclozanide]", "z-score of prototroph abundance": 2.11}
{"smiles": "Nc1ccc(S(=O)(=O)Nc2cnc3ccccc3n2)cc1", "note": "[Sulfaquinoxaline sodium]", "z-score of prototroph abundance": -0.68}
{"smiles": "Clc1ccc(COC(Cn2ccnc2)c2ccc(Cl)cc2Cl)cc1", "note": "(stereo not given) [Econazole nitrate]", "z-score of prototroph abundance": -8.44}
{"smiles": "C[C@]12CC[C@@H]3c4ccc(O)cc4CC[C@H]3[C@@H]1CC[C@@H]2OC(=O)CCC1CCCC1", "note": "[Estradiol Cypionate]", "z-score of prototroph abundance": -0.3}
{"smiles": "Oc1ccc([C@H]2COc3cc(O)ccc3C2)cc1", "note": "[Equol]", "z-score of prototroph abundance": 0.13}
{"smiles": "N=C(N)NC(=N)N1CCOCC1", "note": "[Moroxydine HCl]", "z-score of prototroph abundance": 0.31}
{"smiles": "COc1ccccc1N1CCN(CCCNc2cc(=O)n(C)c(=O)n2C)CC1", "note": "[Urapidil HCl]", "z-score of prototroph abundance": -0.23}
{"smiles": "N=C(N)NC(=O)c1nc(Cl)c(N)nc1N", "note": "[Amiloride HCl dihydrate]", "z-score of prototroph abundance": 1.39}
{"smiles": "COc1ccc(C[C@H](N)C(=O)N[C@H]2[C@@H](O)[C@H](n3cnc4c(N(C)C)ncnc43)O[C@@H]2CO)cc1", "note": "[Puromycin 2HCl]", "z-score of prototroph abundance": -0.54}
{"smiles": "Cn1cc(C(=O)[C@@H]2CCc3[nH]cnc3C2)c2ccccc21", "note": "[Ramosetron Hydrochloride]", "z-score of prototroph abundance": -0.53}
{"smiles": "CCCCCCCCCC(=O)NC1C(Oc2c3cc4cc2Oc2ccc(cc2Cl)C(OC2OC(CO)C(O)C(O)C2NC(C)=O)C2NC(=O)C(NC(=O)C4NC(=O)C4NC(=O)C(Cc5ccc(c(Cl)c5)O3)NC(=O)C(N)c3ccc(O)c(c3)Oc3cc(O)cc4c3)c3ccc(O)c(c3)-c3c(OC4OC(CO)C(O)C(O)C4O)cc(O)cc3C(C(=O)O)NC2=O)OC(CO)C(O)C1O", "note": "(stereo not given) [Teicoplanin]", "z-score of prototroph abundance": -0.99}
{"smiles": "CN(Cc1cnc2nc(N)nc(N)c2n1)c1ccc(C(=O)N[C@@H](CCC(=O)O)C(=O)O)cc1", "note": "[Methotrexate disodium]", "z-score of prototroph abundance": 0.74}
{"smiles": "O=[N+]([O-])c1ccc(O)c2ncccc12", "note": "[Nitroxoline]", "z-score of prototroph abundance": -16.6}
{"smiles": "CC(=O)OCC1=C(C(=O)O)N2C(=O)[C@@H](NC(=O)Cc3cccs3)[C@H]2SC1", "note": "[Cephalothin]", "z-score of prototroph abundance": 0.3}
{"smiles": "CCN(CC)CCOC(=O)c1ccc(N)cc1Cl", "note": "[Chloroprocaine HCl]", "z-score of prototroph abundance": -0.55}
{"smiles": "CC(C)(C)CC(C)(C)c1ccc(OCCOCC[N+](C)(C)Cc2ccccc2)cc1", "note": "[Benzethonium Chloride]", "z-score of prototroph abundance": 0.89}
{"smiles": "COc1ccc(Cc2cnc(N)nc2N)cc1OC", "note": "[Diaveridine]", "z-score of prototroph abundance": 0.22}
{"smiles": "CCOc1cc(N)c([N+](=O)[O-])cc1C(=O)NC1CCN(CC2CC=CCC2)CC1", "note": "(stereo not given) [Cinitapride Hydrogen Tartrate]", "z-score of prototroph abundance": -1.19}
{"smiles": "CO/N=C(\\C(=O)N[C@@H]1C(=O)N2C(C(=O)O)=C(CSC(=O)c3ccco3)CS[C@H]12)c1csc(N)n1", "note": "[Ceftiofur]", "z-score of prototroph abundance": -0.44}
{"smiles": "Cc1ccccc1OCC(O)CO", "note": "(stereo not given) [Mephenesin]", "z-score of prototroph abundance": 0.89}
{"smiles": "C/C=C\\c1ccc(O)c(OC)c1", "note": "[Isoeugenol]", "z-score of prototroph abundance": -0.36}
{"smiles": "COc1ccc(C2CNC(=O)C2)cc1OC1CCCC1", "note": "(stereo not given) [Rolipram]", "z-score of prototroph abundance": 0.66}
{"smiles": "Oc1ccc(C2CNCCc3c2cc(O)c(O)c3Cl)cc1", "note": "(stereo not given) [Fenoldopam mesylate]", "z-score of prototroph abundance": 0.87}
{"smiles": "C#C[C@]1(O)CC[C@H]2[C@@H]3CCc4cc(OC5CCCC5)ccc4[C@H]3CC[C@@]21C", "note": "[Quinestrol]", "z-score of prototroph abundance": -0.35}
{"smiles": "CC[N+](CC)(CC)CCOc1cccc(OCC[N+](CC)(CC)CC)c1OCC[N+](CC)(CC)CC", "note": "[Gallamine Triethiodide]", "z-score of prototroph abundance": 0.05}
{"smiles": "CO/N=C(\\C(=O)N[C@@H]1C(=O)N2C(C(=O)O)=CCS[C@H]12)c1csc(N)n1", "note": "[Ceftizoxime sodium]", "z-score of prototroph abundance": 0.46}
{"smiles": "C[C@H](Nc1ncnc2nc[nH]c12)c1cc2cccc(Cl)c2c(=O)n1-c1ccccc1", "note": "[Duvelisib (IPI-145, INK1197)]", "z-score of prototroph abundance": -0.55}
{"smiles": "CCOC(=O)CCC(=O)O[C@H]1[C@H](O[C@@H]2[C@@H](C)[C@H](O[C@H]3C[C@@](C)(OC)[C@@H](O)[C@H](C)O3)[C@@H](C)C(=O)O[C@H](CC)[C@@](C)(O)[C@H](O)[C@@H](C)C(=O)[C@H](C)C[C@@]2(C)O)O[C@H](C)C[C@@H]1N(C)C", "note": "[Erythromycin Ethylsuccinate]", "z-score of prototroph abundance": -2.21}
{"smiles": "COc1ccc2cc3[n+](cc2c1OC)CCc1cc2c(cc1-3)OCO2", "note": "[Berberine chloride]", "z-score of prototroph abundance": -0.22}
{"smiles": "COc1ccc(NS(=O)(=O)c2ccc(N)cc2)nn1", "note": "[Sulfamethoxypyridazine]", "z-score of prototroph abundance": 0.98}
{"smiles": "Cn1nnc(-c2ccc(-c3ccc(N4C[C@H](COP(=O)(O)O)OC4=O)cc3F)cn2)n1", "note": "[Tedizolid Phosphate]", "z-score of prototroph abundance": 1.14}
{"smiles": "CN1C2CCC1CC(OC(=O)C(O)c1ccccc1)C2", "note": "(stereo not given) [Homatropine Bromide]", "z-score of prototroph abundance": -0.38}
{"smiles": "Cc1ccc(Sc2ccccc2N2CCNCC2)c(C)c1", "note": "[Vortioxetine]", "z-score of prototroph abundance": 0.02}
{"smiles": "C(=C\\c1ccccc1)/CN1CCN(C(c2ccccc2)c2ccccc2)CC1", "note": "[Cinnarizine]", "z-score of prototroph abundance": -1.14}
{"smiles": "C[C@@H]1O[C@@H]1P(=O)(O)O", "note": "[Fosfomycin Disodium]", "z-score of prototroph abundance": 0.42}
